Read-out in assay [1]: Thrombomodulin, THBD (gene 7056)
Kind of assay: BSK_CASM3C_Thrombomodulin: BioMAP Diversity Plus: CASM3C Assay for Thrombomodulin Biomarker Activity (AID 2283051).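 Also: thrombomodulin protein level measured by ELISA 24 h after dosing.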 The settings on record: primary human coronary artery smooth muscle cells; actives raise or lower the signal.

Read-out in assay [2]: Tissue Factor, F3 (gene 2152)
Put plainly: BSK_CASM3C_TissueFactor: BioMAP Diversity Plus: CASM3C Assay for Tissue Factor Biomarker Activity (AID 2283052).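 Also: cell surface tissue factor protein level read by ELISA.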 The settings on record: primary human coronary artery smooth muscle cells; actives raise or lower the signal.

Read-out in assay [3]: Interferon-gamma inducible Protein 10 (IP10), CXCL10 (gene 3627)
Kind of assay: BSK_hDFCGF_IP10: BioMAP Diversity Plus: hDFCGF Assay for Interferon-gamma inducible Protein 10 (IP10) Biomarker Activity (AID 2283053). As to conditions: primary human foreskin fibroblasts; actives raise or lower the signal. The procedure, abridged:
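Chemical-treated human skin fibroblasts (primary) were sampled at 24 h for IP-10 by ELISA. Both increases and decreases relative to DMSO were scored.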

Read-out in assay [4]: Urokinase-type plasminogen activator receptor (uPAR), PLAUR (gene 5329)
Kind of assay: BSK_CASM3C_uPAR: BioMAP Diversity Plus: CASM3C Assay for Urokinase-type plasminogen activator receptor (uPAR) Biomarker Activity (AID 2283054).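 Also: cell-surface uPAR protein level quantified by ELISA.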 As to conditions: primary human coronary artery smooth muscle cells; actives raise or lower the signal.

Read-out in assay [5]: Vascular cell adhesion molecule 1 (VCAM1), VCAM1 (gene 7412)
Kind of assay: BSK_CASM3C_VCAM1: BioMAP Diversity Plus: CASM3C Assay for Vascular cell adhesion molecule 1 (VCAM1) Biomarker Activity (AID 2283055).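 Also: VCAM-1 protein level quantified by ELISA on the cells.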 The settings on record: primary human coronary artery smooth muscle cells; actives raise or lower the signal.

Read-out in assay [6]: Collagen III, COL3A1 (gene 1281)
Put plainly: BSK_hDFCGF_CollagenIII: BioMAP Diversity Plus: hDFCGF Assay for Collagen III Biomarker Activity (AID 2283056). As to conditions: primary human foreskin fibroblasts; actives raise or lower the signal. The procedure, abridged:
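Human foreskin primary fibroblasts were exposed to test chemicals for 24 h, after which collagen III was quantified by ELISA. Activity was fitted bidirectionally against DMSO as negative control and baseline.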

Read-out in assay [7]: Epidermal growth factor receptor (EGFR), EGFR (gene 1956)
Put plainly: BSK_hDFCGF_EGFR: BioMAP Diversity Plus: hDFCGF Assay for Epidermal growth factor receptor (EGFR) Biomarker Activity (AID 2283057). The settings on record: primary human foreskin fibroblasts; actives raise or lower the signal. The essentials: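 Cell-based multiplexed assay in primary human foreskin fibroblasts. EGFR is read by ELISA 24 h after treatment and compared with DMSO controls.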

Read-out in assay [8]: Interleukin-8 (IL8), CXCL8 (gene 3576)
Put plainly: BSK_hDFCGF_IL8: BioMAP Diversity Plus: hDFCGF Assay for Interleukin-8 (IL8) Biomarker Activity (AID 2283058). As to conditions: primary human foreskin fibroblasts; actives raise or lower the signal. The procedure, abridged: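 hDFCGF human dermal fibroblasts; 24 h chemical exposure; IL-8 by ELISA; bidirectional curve fit vs DMSO baseline; gain or loss of signal scored.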

Assay [9] can be described thus: BSK_hDFCGF_Proliferation: Cell Proliferation Assessment in the BioMAP Diversity Plus: hDFCGF Assay (AID 2283059).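 Also: curves fitted for both rise and fall of signal versus DMSO baseline.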 The settings on record: primary human foreskin fibroblasts. The essentials:
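This proliferation readout used SRB total-protein staining of human foreskin fibroblasts […], normalized to DMSO with bidirectional curve fitting.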

Read-out in assay [10]: Macrophage colony-stimulating factor (MCSF), CSF1 (gene 1435)
Kind of assay: BSK_hDFCGF_MCSF: BioMAP Diversity Plus: hDFCGF Assay for Macrophage colony-stimulating factor (MCSF) Biomarker Activity (AID 2283060). As to conditions: primary human foreskin fibroblasts; actives raise or lower the signal. The procedure, abridged: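 Human foreskin primary fibroblasts were treated with test chemical for 24 h, and M-CSF was then measured by ELISA. Data were fitted bidirectionally against DMSO as the negative control and activity baseline.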

The nature of assay [11]: BSK_hDFCGF_SRB: Viability Assessment in the BioMAP Diversity Plus: hDFCGF Assay (AID 2283061).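 Also: cells exposed to compound for 24 h before the read.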 The settings on record: primary human foreskin fibroblasts. The essentials: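 Human foreskin primary fibroblasts were treated with compound and assessed 24 h after dosing. Total protein was measured by sulforhodamine B staining (0.1% SRB after 10% TCA fixation, 560 nm read) as a cytotoxicity marker, with bidirectional fitting against DMSO baseline.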

Read-out in assay [12]: TIMP metallopeptidase inhibitor 1 (TIMP1), TIMP1 (gene 7076)
Put plainly: BSK_hDFCGF_TIMP1: BioMAP Diversity Plus: hDFCGF Assay for TIMP metallopeptidase inhibitor 1 (TIMP1) Biomarker Activity (AID 2283062). As to conditions: primary human foreskin fibroblasts; actives raise or lower the signal. The essentials: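 Primary human foreskin fibroblasts in the hDFCGF system were dosed with compound for 24 h, then TIMP-1 was measured by ELISA. Activity was fitted bidirectionally relative to DMSO control; parallel SRB staining assessed cytotoxicity.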

Read-out in assay [13]: Monokine induced gamma interferon (MIG), CXCL9 (gene 4283)
Kind of assay: BSK_hDFCGF_MIG: BioMAP Diversity Plus: hDFCGF Assay for Monokine induced gamma interferon (MIG) Biomarker Activity (AID 2283063). The settings on record: primary human foreskin fibroblasts; actives raise or lower the signal. The essentials:
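ELISA read-out of MIG from primary human dermal fibroblasts 24 h post-dosing. Gain or loss of signal fitted bidirectionally, DMSO as baseline.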

Read-out in assay [14]: Matrix Metallopeptidase 1 (MMP1), MMP1 (gene 4312)
Kind of assay: BSK_hDFCGF_MMP1: BioMAP Diversity Plus: hDFCGF Assay for Matrix Metallopeptidase 1 (MMP1) Biomarker Activity (AID 2283064). The settings on record: primary human foreskin fibroblasts; actives raise or lower the signal. The essentials:
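Human foreskin fibroblasts exposed to chemical for 24 h; MMP1 detected by ELISA, with DMSO as baseline for bidirectional fitting.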

Read-out in assay [15]: Vascular cell adhesion molecule 1 (VCAM1), VCAM1 (gene 7412)
Kind of assay: BSK_hDFCGF_VCAM1: BioMAP Diversity Plus: hDFCGF Assay for Vascular cell adhesion molecule 1 (VCAM1) Biomarker Activity (AID 2283065).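 As to AC50: VCAM-1 protein level quantified by ELISA after 24 h chemical exposure.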 The settings on record: primary human foreskin fibroblasts; actives raise or lower the signal. The essentials: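 Primary human foreskin fibroblasts (hDFCGF system) were dosed with chemical and VCAM-1 was measured by ELISA 24 h later. Bidirectional curve fitting used DMSO as negative control and activity baseline.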

Read-out in assay [16]: Plasminogen activator inhibitor-1 (PAI1), SERPINE1 (gene 5054)
Kind of assay: BSK_hDFCGF_PAI1: BioMAP Diversity Plus: hDFCGF Assay for Plasminogen activator inhibitor-1 (PAI1) Biomarker Activity (AID 2283066). The settings on record: primary human foreskin fibroblasts; actives raise or lower the signal. The essentials: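 Human skin fibroblast cultures receive chemical for 24 h before PAI-1 is measured by ELISA; signal changes are fitted bidirectionally against DMSO-treated wells.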

Read-out in assay [17]: Intercellular Adhesion Molecule 1 (ICAM1), ICAM1 (gene 3383)
Put plainly: BSK_KF3CT_ICAM1: BioMAP Diversity Plus: KF3CT Assay for Intercellular Adhesion Molecule 1 (ICAM1) Biomarker Activity (AID 2283067). The settings on record: primary human keratinocytes with fibroblasts; actives raise or lower the signal. The essentials:
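Human keratinocyte plus foreskin fibroblast primary co-culture was exposed to chemical for 24 h. ICAM-1 was then quantified by ELISA, and the data were fit bidirectionally against DMSO as the negative control and baseline.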

Read-out in assay [18]: Interferon-gamma inducible Protein 10 (IP10), CXCL10 (gene 3627)
Put plainly: BSK_KF3CT_IP10: BioMAP Diversity Plus: KF3CT Assay for Interferon-gamma inducible Protein 10 (IP10) Biomarker Activity (AID 2283068). As to conditions: primary human keratinocytes with fibroblasts; actives raise or lower the signal. The essentials: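 Signal is secreted/surface IP-10 by ELISA in a human primary skin co-culture of keratinocytes and foreskin fibroblasts, taken 24 h post-dosing; DMSO served as negative control.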

Assay [19] is described as follows: BSK_KF3CT_SRB: Viability Assessment in the BioMAP Diversity Plus: KF3CT Assay (AID 2283069).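 Also: fitted for both signal gain and loss against DMSO baseline.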 The settings on record: primary human keratinocytes with fibroblasts. The essentials:
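Overt cytotoxicity is assessed as total protein by sulforhodamine B staining in parallel human skin co-cultures at 24 h after dosing. DMSO serves as negative control and baseline.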

Read-out in assay [20]: Interleukin-1 alpha (IL1a), IL1A (gene 3552)
Put plainly: BSK_KF3CT_IL1a: BioMAP Diversity Plus: KF3CT Assay for Interleukin-1 alpha (IL1a) Biomarker Activity (AID 2283070). The settings on record: primary human keratinocytes with fibroblasts; actives raise or lower the signal. The essentials:
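Readout is IL-1a level by ELISA, compared bidirectionally with DMSO as baseline. Cells: human keratinocytes co-cultured with foreskin fibroblasts, harvested 24 h post-dose.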

Values joined by “and” are separate entries in the source; they are usually repeats but may differ in a detail not shown here. Equal entries are not always repeated. Where a structure was tested more than once in an assay, its records may differ in their call. Active and inactive are the calls of the source. The calls were made as follows: active = hit-call score of the fitted dose curve at least 0.9, where 1 is the maximum; inactive = score below 0.9.

For the molecule `COc1cccc(O)c1`, the outcome in [1], in assay [2], in [3], in assay [4], in assay [5] and in assay [6] was inactive. In addition, the result in assay [7], in assay [8], in assay [9], in [10], in [11] and in [12] was inactive. Besides, the result in assay [13], in [14], in [15], in assay [16], in [17] and in assay [18] was inactive. Further, the result in assay [19] and in assay [20] was inactive.
`Cc1ccc(N=Nc2c(O)ccc3ccccc23)c(C)c1`: the concentration at half-maximal activity (AC50) was 8.07 µM (active) in assay [1]; 10 µM (active) in assay [3]; 6.8 µM (active) in [6]; 10 µM (active) in assay [10]; 5.25 µM (active) in assay [15]. Besides, the result in assay [2], in assay [4], in [5], in assay [7], in assay [8] and in assay [9] was inactive. Besides, the result in assay [11], in assay [12], in assay [13], in [14], in assay [16] and in [17] was inactive. The outcome in assay [18], in [19] and in assay [20] was inactive.
Turning to `CC1=NN(c2ccccc2)C(=O)C1`, the AC50 in assay [1] is 9.62 µM (active). In addition, the outcome in [2], in assay [3], in [4], in [5], in assay [6] and in assay [7] was inactive. Also, the result in assay [8], in assay [9], in assay [10], in [11], in assay [12] and in assay [13] was inactive. Also, the outcome in [14], in [15], in [16], in [17], in assay [18] and in assay [19] was inactive. Also, the outcome in [20] was inactive.
For `O=C(CC(=O)C(F)(F)C(F)(F)C(F)(F)F)c1cccs1`, the AC50 was 54.4 µM (active) in assay [1]; 51.8 µM (active) and 50.9 µM (active) in [4]; 40.6 µM (active) and 38.2 µM (active) in [5]; 4.23 µM (active) and 4.92 µM (active) in assay [9]; 7.78 µM (active) in assay [13]; 7.77 µM (active) in assay [14]. Moreover, the result in [1], in assay [2], in assay [3], in assay [6], in assay [7] and in [8] was inactive. Besides, the outcome in assay [10], in assay [11], in [12], in assay [13], in assay [14] and in assay [15] was inactive. Besides, the outcome in [16], in assay [17], in assay [18], in assay [19] and in [20] was inactive.
Regarding `CCCCCc1ccc(O)cc1`, the AC50 is 34 µM (active) in assay [1]; 12 µM (active) in assay [2]; 33.2 µM (active) in assay [3]; 14.4 µM (active) in [4]; 13.1 µM (active) in [5]; 12.5 µM (active) in [6]. Besides, the AC50 in assay [9] is 8.97 µM (active); in assay [10], 25.5 µM (active); in assay [11], 28.9 µM (active); in assay [12] it was 20 µM (active); in assay [13] it was 31.3 µM (active); in assay [14] it was 20 µM (active). Besides, the AC50 in assay [15] was 15.2 µM (active); in assay [16] it was 28.5 µM (active); in assay [17], 27.6 µM (active); in assay [18], 29.2 µM (active); in assay [19], 12.4 µM (active); in assay [20], 20 µM (active). The outcome in assay [8] was inactive.

A word on the AC50: it is the midpoint of the concentration-response curve, whichever way the signal moves.

For the origin of these results see PubChem BioAssay (EPA / NIEHS).
